Structures are written as SMILES. The list shows a part of the results. The source made the active and inactive calls.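 Rule for the calls, unless noted: active = inhibition above 50%; inactive = the rest.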

The source of these data is PubChem BioAssay.

Assay [1] addresses Regulator of G-protein signaling 16 (Homo sapiens) (UniProt O15492). As to the kind of experiment: small molecules altering RGS protein interactions with GNAO1 – biochemical, multiplexed beads, flow cytometry, RGS4/7/8/16/19, primary screen (AID 1504).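 Note: fluorescently labeled Galpha-o bound to GDP with aluminium fluoride binding biotinylated RGS beads.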 Particulars: multiplexed bead flow cytometry, measured here: RGS16 interaction, at 10 µM.
Assay [2] deals with Regulator of G-protein signaling 19 (Homo sapiens) (UniProt P49795). The assay is described as above. Particulars: multiplexed bead flow cytometry, measured here: RGS19 interaction, at 10 µM.
Assay [3] deals with Regulator of G-protein signaling 7 (Homo sapiens) (UniProt P49802). Described as above. Particulars: multiplexed bead flow cytometry, measured here: RGS7 interaction, at 10 µM.
Assay [4] addresses Regulator of G-protein signaling 8 (Homo sapiens) (UniProt P57771). Described as above. As to conditions: multiplexed bead flow cytometry, measured here: RGS8 interaction, at 10 µM.
A short description of assay [5]: interference with biotin-avidin bead interaction – biochemical, flow cytometry, bead-based, counter-screen for RGS protein interaction modulators (AID 1783).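 Note: median green fluorescence of gated singlet beads compared with DMSO control wells; 0% = DMSO wells and 100% = complete loss of bead fluorescence.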 As to conditions: streptavidin beads, fluorescein-biotin binding; at 10 µM, stronger effect = higher value.
Assay [6] deals with Guanine nucleotide-binding protein G(o) subunit alpha (Homo sapiens) (UniProt P09471). As to the kind of experiment: retest of RGS8-Galphao interaction hits – biochemical, multiplexed bead flow cytometry, single concentration, confirmation (AID 1836; in the data active = binding response below about 72% or above about 130%; inactive = in between;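 note: Galphao activated as GDP AlF4 complex before binding bead RGS8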). As to conditions: bead-based flow cytometry RGS8-Galphao binding, fluorescence; at 10 µM; actives lie on both sides.
Sequence of Guanine nucleotide-binding protein G(o) subunit alpha (Homo sapiens) (P09471 whole entry, looked up): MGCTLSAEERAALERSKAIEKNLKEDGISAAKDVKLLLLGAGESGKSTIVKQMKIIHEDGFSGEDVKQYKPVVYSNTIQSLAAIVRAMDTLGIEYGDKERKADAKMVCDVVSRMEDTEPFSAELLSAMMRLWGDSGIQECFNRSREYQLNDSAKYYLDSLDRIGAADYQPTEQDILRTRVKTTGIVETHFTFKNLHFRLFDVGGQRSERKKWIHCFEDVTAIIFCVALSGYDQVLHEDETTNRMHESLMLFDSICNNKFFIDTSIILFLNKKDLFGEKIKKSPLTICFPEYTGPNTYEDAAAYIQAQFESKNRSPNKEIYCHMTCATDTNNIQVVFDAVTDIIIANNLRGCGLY
For assay [7] the target is unchanged. In words: retest of RGS7-Galphao interaction hits – biochemical, multiplexed bead flow cytometry, single concentration, confirmation (AID 1837; in the data active = response below about 75% or above about 130%; inactive = in between;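 note: fluorescent Galphao activated with GDP and aluminum fluoride binding bead-coupled RGS7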). As to conditions: bead-based flow cytometry RGS7-Galphao binding; at 10 µM; actives lie on both sides.
In assay [8] the target is Regulator of G-protein signaling 16 (Homo sapiens) + Guanine nucleotide-binding protein G(o) subunit alpha (Homo sapiens) (UniProt O15492+P09471). In words: RGS16 and Galphao interaction regulators – biochemical, single concentration, multiplexed bead flow cytometry, confirmation (AID 1838; in the data active = response below about 74% or above about 130%; inactive = in between;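 note: Galphao activated as the GDP aluminium fluoride complex binding bead-coupled RGS16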). Particulars: bead-based flow cytometry, at 10 µM, actives lie on both sides.
Sequence of Regulator of G-protein signaling 16 (Homo sapiens) + Guanine nucleotide-binding protein G(o) subunit alpha (Homo sapiens) (O15492 whole entry, looked up): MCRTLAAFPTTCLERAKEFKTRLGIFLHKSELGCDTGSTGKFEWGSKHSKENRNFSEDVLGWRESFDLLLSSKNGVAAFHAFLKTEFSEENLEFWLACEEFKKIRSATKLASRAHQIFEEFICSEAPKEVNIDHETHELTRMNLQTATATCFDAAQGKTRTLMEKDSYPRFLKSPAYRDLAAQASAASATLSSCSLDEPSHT
Sequence of Regulator of G-protein signaling 16 (Homo sapiens) + Guanine nucleotide-binding protein G(o) subunit alpha (Homo sapiens) (P09471 whole entry, looked up): as the sequence (P09471 whole entry, looked up) above
For assay [9], the target named is Guanine nucleotide-binding protein G(o) subunit alpha (Homo sapiens) (UniProt P09471). As to the kind of experiment: RGS4 and Galphao interaction regulators – biochemical, single concentration, multiplexed bead flow cytometry, confirmation (AID 1840; in the data active = binding response below about 74% or above about 130%; inactive = in between). Particulars: at 10 µM, actives lie on both sides.
For assay [10], the target named is Guanine nucleotide-binding protein G(o) subunit alpha (Homo sapiens) + Regulator of G-protein signaling 19 (Homo sapiens) (UniProt P09471+P49795). As to the kind of experiment: RGS19 interaction with Gαo, hit retest – biochemical, single point, multiplexed bead flow cytometry, confirmation (AID 1841; in the data active = response below about 50% or above about 160%; inactive = in between;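 note: 100% = no compound control and 0% = blank background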). As to conditions: bead-based flow cytometry RGS19-Galphao binding; at 10 µM; actives lie on both sides.
Sequence of Guanine nucleotide-binding protein G(o) subunit alpha (Homo sapiens) + Regulator of G-protein signaling 19 (Homo sapiens) (P09471 whole entry, looked up): as above
Sequence of Guanine nucleotide-binding protein G(o) subunit alpha (Homo sapiens) + Regulator of G-protein signaling 19 (Homo sapiens) (P49795 whole entry, looked up): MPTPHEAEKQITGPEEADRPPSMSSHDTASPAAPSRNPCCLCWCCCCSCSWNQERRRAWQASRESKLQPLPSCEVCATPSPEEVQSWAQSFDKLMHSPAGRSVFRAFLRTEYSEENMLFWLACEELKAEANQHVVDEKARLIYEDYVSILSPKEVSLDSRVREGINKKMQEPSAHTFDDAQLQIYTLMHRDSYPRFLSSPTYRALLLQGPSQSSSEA

For `CC(C)Cc1nc(Nc2ccc(S(=O)(=O)N3CCCC3)cc2)c2nnn(Cc3ccccc3)c2n1`, in [1], the RGS16–Galpha-o binding response stood at 260%. For the same molecule, the RGS19–Galpha-o binding response in assay [2] was 48.9%. In addition, in assay [3], the RGS7–Galpha-o binding response is 137%. In assay [4], the RGS8–Galpha-o binding response stood at 141%. Moreover, the inhibition in assay [5] was 1.3% (inactive). Moreover, the binding response (% of control) in assay [6] was 94.8% (inactive); in assay [9] it was 90.6% (inactive). The response (percent of control binding) in [7] is 91.8% (inactive); in assay [10] it was 95.9% (inactive). In assay [8], the response (% of control binding) was 91.9% (inactive).

In the case of `CN1CCN(C(CNS(=O)(=O)c2cccs2)c2cccnc2)CC1` (stereo not drawn), in [1], the RGS16–Galpha-o binding response is -5.62%. Also, in assay [2], the RGS19–Galpha-o binding response was found to be 168%. The RGS7–Galpha-o binding response in assay [3] is -9.98%. In addition, in assay [4], the RGS8–Galpha-o binding response came out at 10.6%.

For `CCOC(=O)C1=C(c2ccccc2)N=C2SCC(=O)N2C1c1ccc(O)c(OC)c1` (stereo not drawn), the RGS16–Galpha-o binding response in [1] came out at 222%. In addition, the RGS19–Galpha-o binding response in assay [2] was -290%. Also, the RGS7–Galpha-o binding response in [3] was 122%. In assay [4], the RGS8–Galpha-o binding response is 144%. The inhibition in assay [5] was 0% (inactive). Also, the binding response (% of control) in assay [6] was 109% (inactive); in assay [9], 106% (inactive). Besides, the values for the response (percent of control binding) in assay [7] and in [10] were 108% (inactive) and 104% (inactive), respectively. Besides, the response (% of control binding) in assay [8] is 110% (inactive).

Regarding `Cc1ccc(N2C(=O)C3C(c4ccccc4)(C2=O)C3(c2ccccc2)c2ccccc2)cc1` (stereo not drawn), in assay [1], the RGS16–Galpha-o binding response is 13.2%. Also, in assay [2], the RGS19–Galpha-o binding response came to 310%. Besides, the RGS7–Galpha-o binding response in assay [3] is 14.4%. This molecule showed an RGS8–Galpha-o binding response in assay [4] of 23.3%. For the same molecule, the inhibition in assay [5] was -0.7% (inactive). Moreover, the binding response (% of control) in [6] is 91.8% (inactive); in assay [9] it was 68.2% (active). Moreover, the response (percent of control binding) was 60.8% (active) in assay [7] and 75.7% (inactive) in assay [10]. Moreover, the response (% of control binding) in assay [8] was 80.2% (inactive).

Turning to `NC(=O)Cc1ccc2sc(-c3ccccc3)nc2c1`, in assay [1], the RGS16–Galpha-o binding response stood at 23.6%. In [2], the RGS19–Galpha-o binding response is 149%. Further, the RGS7–Galpha-o binding response in [3] amounted to 92.4%. This molecule returned an RGS8–Galpha-o binding response in [4] of 84%. Moreover, the inhibition in [5] was -0.3% (inactive). In addition, the binding response (% of control) in [6] is 98.7% (inactive); in [9], 55.9% (active). Besides, the results for the response (percent of control binding) in assay [7] and in [10] were 43.6% (active) and 78.6% (inactive), respectively. In addition, the response (% of control binding) in assay [8] was 80% (inactive).

Regarding `C=CCn1c(=NC(=O)c2cccs2)sc2cc(NC(C)=O)ccc21`, the RGS16–Galpha-o binding response in assay [1] worked out at 152%. For the same molecule, the RGS19–Galpha-o binding response in [2] stood at 58.7%. Moreover, the RGS7–Galpha-o binding response in assay [3] was determined as 152%. Further, the RGS8–Galpha-o binding response in assay [4] came out at 136%. Moreover, the inhibition in assay [5] is -1.6% (inactive). The figures for the binding response (% of control) in assay [6] and in [9] were 103% (inactive) and 102% (inactive), respectively. Besides, the values for the response (percent of control binding) in [7] and in assay [10] were 107% (inactive) and 109% (inactive), respectively. For the same molecule, the response (% of control binding) in assay [8] was 103% (inactive).

Consider `CCN(CC)CCn1cnc2c1c(=O)n(CCOC(=O)c1cc(OC)c(OC)c(OC)c1)c(=O)n2C`, for which the RGS16–Galpha-o binding response in [1] amounted to 147%. The RGS19–Galpha-o binding response in [2] worked out at 76.4%. Moreover, in assay [3], the RGS7–Galpha-o binding response came to 13%. The RGS8–Galpha-o binding response in assay [4] was found to be 131%. Besides, the inhibition in assay [5] was -0.6% (inactive). Besides, the binding response (% of control) in [6] was 104% (inactive); in assay [9], 105% (inactive). Besides, the response (percent of control binding) in assay [7] is 103% (inactive); in [10], 108% (inactive). For the same molecule, the response (% of control binding) in assay [8] was 104% (inactive).

`FC(F)Oc1ccccc1C1CC(c2ccc(Br)s2)Nc2ncnn21` (stereo not drawn): in assay [1], the RGS16–Galpha-o binding response is 215%. Moreover, the RGS19–Galpha-o binding response in [2] is -1720%. Further, in assay [3], the RGS7–Galpha-o binding response amounted to 163%. The molecule also showed an RGS8–Galpha-o binding response in assay [4] of 111%. Moreover, in [5], the inhibition is 2.6% (inactive). In addition, the results for the binding response (% of control) in assay [6] and in assay [9] were 99.3% (inactive) and 95.9% (inactive), respectively. For the same molecule, the values for the response (percent of control binding) in assay [7] and in assay [10] were 98% (inactive) and 96% (inactive), respectively. Further, the response (% of control binding) in [8] was 97.2% (inactive).

With `CCN(CC)CCOc1ccc2c(c1)C(=NNC(=O)c1ccccn1)c1cc(OCCN(CC)CC)ccc1-2`, the RGS16–Galpha-o binding response in assay [1] is 203%. In assay [2], the RGS19–Galpha-o binding response stood at 146%. Also, the RGS7–Galpha-o binding response in [3] is 216%. Besides, in assay [4], the RGS8–Galpha-o binding response stood at 154%.
